Assay outcomes as filed in PubChem BioAssay.
An excerpt weighted towards active compounds, which were near 11% of everything screened.
PNC assembly inh = inhibitors of perinucleolar compartment assembly | PC3M PTB-GFP, PNC prevalence imaging, 16 h; stronger effect = lower value | activity change (PNC), negative = inhibition, % at 10 µM | 140,000 tested, 3.1% active;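 active = readout at or below -70, meaning at least 70% loss of cells showing the perinucleolar compartment, a nuclear body marking cancer cells; inconclusive = readout between -30 and a set limit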
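Read-out is percentage of cells bearing a perinucleolar compartment, from automated 20x imaging of fixed, Hoechst-stained PC3M PTB-GFP cells. Cells were seeded 4 h, then exposed 16 h to compound (23 nl of library stock) in duplicate plates.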
HPGD block = inhibitors of human 15-hydroxyprostaglandin dehydrogenase (HPGD). Potency, µM, most hits filed as inhibitors. 150,000 tested, 4.3% active. P15428. purified HPGD, NADH fluorescence kinetic, PGE2 substrate
Target sequence (P15428 whole entry, looked up): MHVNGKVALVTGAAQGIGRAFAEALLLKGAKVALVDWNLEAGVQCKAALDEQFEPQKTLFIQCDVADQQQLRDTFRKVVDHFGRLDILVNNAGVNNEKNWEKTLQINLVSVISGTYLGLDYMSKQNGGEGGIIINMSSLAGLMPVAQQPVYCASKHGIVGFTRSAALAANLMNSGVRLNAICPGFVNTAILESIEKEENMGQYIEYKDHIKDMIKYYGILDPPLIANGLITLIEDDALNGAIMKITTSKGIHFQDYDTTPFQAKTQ
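NADH formation kinetics: reaction with 30 uM PGE2 and 1 mM NAD+ (final), 20 nM enzyme, Tris-HCl pH 8 with Tween 20, after 15 min compound preincubation at room temperature. Fluorescence change, last versus first of five reads.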
ALDH1A1 inh = blocks purified human ALDH1A1 activity; P00352; Purified ALDH1A1, NADH fluorescence, propionaldehyde substrate; Potency, µM (doses to about 75.3 µM), hits mostly inhibitors; 220,000 tested, 7.3% active; AID 1030
Target sequence (P00352 whole entry, looked up): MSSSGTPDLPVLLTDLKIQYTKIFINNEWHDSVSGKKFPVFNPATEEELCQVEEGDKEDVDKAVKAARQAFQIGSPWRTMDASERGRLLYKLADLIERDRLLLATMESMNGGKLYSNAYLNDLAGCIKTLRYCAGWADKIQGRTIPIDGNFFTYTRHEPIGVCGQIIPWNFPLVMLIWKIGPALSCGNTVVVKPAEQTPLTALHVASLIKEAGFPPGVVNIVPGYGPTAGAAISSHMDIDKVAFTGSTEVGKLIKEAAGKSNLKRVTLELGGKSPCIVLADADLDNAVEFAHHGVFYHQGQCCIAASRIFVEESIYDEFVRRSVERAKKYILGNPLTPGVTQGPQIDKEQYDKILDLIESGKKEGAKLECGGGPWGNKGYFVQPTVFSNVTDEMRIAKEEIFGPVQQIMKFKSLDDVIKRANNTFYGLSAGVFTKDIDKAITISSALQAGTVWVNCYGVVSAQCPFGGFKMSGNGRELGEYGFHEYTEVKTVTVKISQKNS
Of the large screens only hits and unclear results are named; the others gave an inactive call; ! = not active in a repeat. Unless noted, calls come from the whole dose curve; as a rule, active = well fitted inhibition curve with a large enough effect (not every such curve was filed as active); inconclusive = small, poorly fitted or top-dose-only effect, or another doubt; inactive = no such curve, though single readings can be large or run the other way.

Cc1cc(C(=O)CSc2nnc(C3COc4ccccc4O3)n2C)c(C)n1-c1ccc(F)cc1 (stereo unspecified)	HPGD block 28.2µM, ALDH1A1 inh inconclusive
CO/N=C(/C(=O)NC1C(=O)N2C(C(=O)O)=C(COC(N)=O)CSC12)c1ccco1 (stereo unspecified)	none (no result: PNC assembly inh)
COC(=O)CCCCC1SCC(NC(=O)OC)C1NC(=O)OC (stereo unspecified)	PNC assembly inh -86
Cc1cc(C(=O)N2CCCC(C(=O)c3cc(F)ccc3F)C2)c(C)o1 (stereo unspecified)	ALDH1A1 inh 14µM (no result: PNC assembly inh, HPGD block)
CN(C)CCCO[C@H]1[C@@H]2OC(C)(C)O[C@@H]2O[C@@H]1[C@H](O)CO	none (no result: PNC assembly inh)
Cc1ccc(CC2SC(=O)NC2=O)cc1Cl (stereo unspecified)	PNC assembly inh -100, ALDH1A1 inh 32µM
Cc1ccc(S(=O)(=O)NCc2ccco2)cc1C(N)=O	none (no result: PNC assembly inh, HPGD block)
CCOc1ccccc1OCC(=O)NC1CCCCC1	none
CCSc1cc(N2CCCC2)nc(-c2ccccc2Cl)n1	none
COc1ccc(Oc2ncc3nc(-c4cccs4)c(=O)n(-c4ccccc4)c3n2)cc1	none (no result: PNC assembly inh)
COc1ccc(-c2nc(NC(=O)c3n[nH]c(=O)c4ccccc34)sc2C)cc1	PNC assembly inh -114
Cc1cc2nc(/C=C/c3nc4cc(C)c(C)cc4[nH]3)[nH]c2cc1C	none (no result: PNC assembly inh, HPGD block)
O=C(O)c1ccc(NC(=S)NC(=O)c2cccc(COc3ccccc3)c2)cc1	ALDH1A1 inh 3.5µM (no result: PNC assembly inh, HPGD block)
O=C(NCc1ccc(Cl)cc1)C1CCN(c2cnccn2)CC1	none (no result: PNC assembly inh, HPGD block)
c1cnc2ccc(C(c3nnnn3C3CCCC3)N3CCSCC3)cc2c1 (stereo unspecified)	PNC assembly inh -119
COC(=O)c1c(O)cc(=O)n2c1CCCCC2	ALDH1A1 inh 1.8µM (no result: PNC assembly inh, HPGD block)
Cc1cc(C)c(S(=O)(=O)Cc2ccccc2)c(=O)[nH]1	none (no result: PNC assembly inh, HPGD block)
Cc1ccc(/C=N/n2c(-c3ccc(Cl)cc3)n[nH]c2=S)s1	none (no result: PNC assembly inh, HPGD block)
CN(C)c1cccc(C(=O)OCC(=O)Nc2nccs2)c1	PNC assembly inh inconclusive
O=C(O)C1=CCNCC1	none (no result: PNC assembly inh)
COc1ccccc1NC(CC(=O)c1ccccc1)C(=O)OCC(=O)c1ccc(C)c(C)c1 (stereo unspecified)	PNC assembly inh inconclusive, ALDH1A1 inh 7.1µM
Cc1ccc(CC(=O)Nc2nc3ccccc3[nH]2)cc1C	none
COC(=O)Cc1nnc(NC(=O)c2ccccc2)s1	PNC assembly inh -94.7 (no result: HPGD block)
Oc1ccc(-c2csc(-c3ccccc3)n2)cc1O	PNC assembly inh inconclusive, HPGD block 28.2µM, ALDH1A1 inh inconclusive
COc1ccc2nc(NC(=O)C3CCN(S(=O)(=O)c4cccc5nsnc45)CC3)sc2c1	none
Cc1ccc(NC(=O)/C(=C\c2ccc([N+](=O)[O-])cc2)NC(=O)c2ccccc2)cc1	none
COc1cc(/C=C(\C#N)c2nc3ccccc3[nH]2)cc(OC)c1O	none (no result: PNC assembly inh, HPGD block)
COc1ccc2nc3c(nc2c1)C(=O)c1ccccc1-3	none (no result: PNC assembly inh)
O=C1CCN(C(=O)CSc2ccc(Cl)cc2)N1	none (no result: PNC assembly inh, HPGD block)
OCC1(Cc2ccccc2)CCCN(Cc2c[nH]c3ccccc23)C1 (stereo unspecified)	none (no result: PNC assembly inh, HPGD block)
COc1ccc(S(=O)(=O)N(C)C)cc1NS(=O)(=O)c1ccc(F)c(F)c1F	none
Cn1c(=O)[nH]c(=O)c2c1nc(Br)n2CCCSc1nc2ccccc2o1	HPGD block 22.4µM, ALDH1A1 inh inconclusive
COc1cc(C)c2c(c1C=O)Oc1c(c(C)c(O)c3c1C(O)OC3=O)OC2=O (stereo unspecified)	HPGD block 20µM (no result: PNC assembly inh)
COc1ccc(Cc2nnc(NC(=O)CSc3ccc(Cl)cc3)s2)cc1OC	none
OB(O)c1cc2ccccc2o1	none (no result: PNC assembly inh)
O=C1NC(Cc2ccccc2)C(=O)N1Cc1cc([N+](=O)[O-])cc2c1OCOC2 (stereo unspecified)	none (no result: PNC assembly inh, HPGD block)
Cc1cccc(-n2nnnc2SCC(=O)c2cc(C)n(Cc3ccco3)c2C)c1	ALDH1A1 inh 17.8µM
O=C(Cn1nc(C(F)F)cc1C(F)F)NNC(=S)Nc1ccc([N+](=O)[O-])cc1	ALDH1A1 inh 18µM (no result: PNC assembly inh, HPGD block)
CCCCSC1=C(C#N)C(c2ccccc2C)CC(=O)N1 (stereo unspecified)	HPGD block inconclusive
CCCCn1c(=O)c(-c2ccccc2)c(O)c2ccccc21	ALDH1A1 inh inconclusive
CC1(C)[C@@H]2CC[C@]1(C)[C@@H](OC(=O)CSC#N)C2	ALDH1A1 inh 1.8µM (no result: PNC assembly inh)
CCOc1cc(CN2CCC(CO)(Cc3cccc(C(F)(F)F)c3)CC2)ccc1OC	none (no result: PNC assembly inh, HPGD block)
Cn1cc(CN2C[C@]3(C)C[C@H]2CC(C)(C)C3)c(-c2ccc3c(c2)OCCO3)n1	none (no result: PNC assembly inh, HPGD block)
Cc1c(NC(=O)CSC2=C(C#N)C(c3ccccc3F)CC(=O)N2)c(=O)n(-c2ccccc2)n1C (stereo unspecified)	none
CC1CCC/C(=N/NC(=O)c2ccccc2-n2cccc2)C1 (stereo unspecified)	PNC assembly inh -109, ALDH1A1 inh inconclusive
COc1ccc2c(c1)O[C@H](c1ccc3c(c1)OCO3)[C@@H](OC(=O)NCc1ccco1)C2=O	none (no result: PNC assembly inh)
OC(C#CCN1CCCC1)c1ccccc1 (stereo unspecified)	PNC assembly inh -87, ALDH1A1 inh inconclusive
Cc1cc(C2CCCCC2)n(O)c(=O)c1	none (no result: PNC assembly inh)
C(=Nc1ccc2c(c1)Cc1ccccc1-2)c1ccccn1	none (no result: PNC assembly inh)
CC1CCN(S(=O)(=O)c2ccc3c(c2)c(=O)c(C(=O)NC2CCCC2)cn3C)CC1	ALDH1A1 inh inconclusive
Cc1ccc(SCCNC(=O)/C=C/c2ccccc2Cl)cc1	PNC assembly inh inconclusive, HPGD block inconclusive, ALDH1A1 inh 12.6µM
COC(=O)C(Cc1cncn1COCc1ccccc1)NC(=O)OC(C)(C)C (stereo unspecified)	ALDH1A1 inh 20µM
Cc1ccc(NC(=O)C(=O)NCc2ccc(/C=C(/C#N)C(=O)NCc3cccnc3)o2)cc1C	ALDH1A1 inh inconclusive
CC1CC(C)(C)NC(C)c2ccccc21 (stereo unspecified)	none (no result: HPGD block)
N#Cc1cn(CCCOc2ccccc2)c2ccccc12	none
COc1cc(OC)cc(C(=O)Nc2c(F)cccc2F)c1	PNC assembly inh -118.9, ALDH1A1 inh inconclusive
Cc1ccc(SCC(=O)Nc2ccc(-c3nnc(-c4ccco4)o3)cc2)cc1	none
CC1(C)C(C(=O)O)N2C(=O)CC2S1(=O)=O (stereo unspecified)	none (no result: PNC assembly inh)
O=c1c2ccccc2nnn1Cc1ccc2ccccc2c1	none (no result: PNC assembly inh, HPGD block)
COc1ccc(N2C(=O)CCC(C(=O)N3CCCCCC3)C2c2ccc(OC)c(OC)c2)cc1 (stereo unspecified)	none
CCOc1ccc(NC(=O)CSc2nc3ccccc3c(=O)n2CCCC(=O)NCCCN2CCCC2=O)cc1	ALDH1A1 inh 7.9µM (no result: PNC assembly inh, HPGD block)
CCOC(Cn1cc(C)c(=O)[nH]c1=O)OCC	none (no result: PNC assembly inh, HPGD block)
Nc1ccn([C@@H]2O[C@H](COC(=O)C34CC5CC(CC(C5)C3)C4)[C@@H](O)[C@@H]2O)c(=O)n1	none (no result: PNC assembly inh)
O=[N+]([O-])c1cccc(-c2ccc(/C=N/Nc3nc(N4CCCCC4)nc(N4CCCCC4)n3)o2)c1	none (no result: PNC assembly inh, HPGD block)
O=c1[nH][nH]c(=O)n1-c1ccccc1	none (no result: PNC assembly inh, HPGD block)
O=C(NC1CCCC1)c1cc2c(ccc3ccccc32)o1	HPGD block inconclusive, ALDH1A1 inh inconclusive
COCC(=O)/C=C1\Sc2ccccc2N1C	PNC assembly inh inconclusive, ALDH1A1 inh inconclusive
Cc1ccccc1[C@@H]1C(C#N)=C(N)S[C@H]1C(=O)c1ccccc1	ALDH1A1 inh inconclusive
COc1ccccc1-c1cc(C(=O)NC(C)C)no1	HPGD block inconclusive, ALDH1A1 inh inconclusive
COC(=O)c1c(NC(=O)CN2CCOCC2)sc2c1CCC(C)C2 (stereo unspecified)	PNC assembly inh inconclusive, ALDH1A1 inh inconclusive
CC(C)Sc1oc(-c2ccco2)nc1S(=O)(=O)c1ccc(F)cc1	PNC assembly inh inconclusive, ALDH1A1 inh 20µM
O=C(Nc1ccc(C(F)(F)F)cc1)c1cnc(N2CCN(c3ccccn3)CC2)c2ccccc12	none (no result: PNC assembly inh, HPGD block)
Cc1nc2cc3c(cc2c(C)c1C(=O)OC(C)C)OCO3	HPGD block inconclusive, ALDH1A1 inh inconclusive
